Rows were chosen to be rich in hits. Some 14% of all compounds tested hit in one or more screens of this group.
Lassa entry inh: qHTS for Inhibitors of binding or entry into cells for Lassa Virus | Lassa virus pseudotype entry inhibition, cell reporter | Potency, µM (top dose mostly 37.9 µM), inactives show top-dose activity change, negative = inhibition, most hits filed as inhibitors | actives 1.2% (n = 300,000); calls by dose curve; tested in HEK293 cells; further: potency means the concentration at half of the fitted maximal effect; nearly all actives have a fitted effect of over 50% in size
Pf growth 48h: Primary qHTS for delayed death inhibitors of the malarial parasite plastid, 48 hour incubation; P. falciparum luciferase growth in erythrocytes, 48 h; Potency, µM (highest dose often 28.7 µM), without a hit: at the highest dose activity change, negative = inhibition, usual class: inhibitors; actives 5.9% (n = 310,000); further: potency means the concentration at half of the fitted maximal effect
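Compounds are pin-transferred into medium, infected erythrocytes (2% hematocrit, 0.1% parasitemia final) are added, and plates sit one parasite generation at 37 C in 5% CO2. Detection reagent is then added and luminescence measured.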
HCMV antiviral: qHTS Assay for inhibitors of the human cytomegalovirus (HCMV). actives 4.5% (n = 410,000). HFF cells, HCMV-luciferase reporter, 72 h; stronger effect = lower value. AID 1259415, 2018. activity change, negative = inhibition, % at 57.5 µM; in the data active means activity change below about -60%; inconclusive means no clear call, values can overlap the other calls; inactive means above about -39%
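Steps: HFFs plated, 16 h 37C; compounds added; HCMV-luciferase added to MOI 1 PFU/cell; 72 h 37C; OneGlo reagent, 5 min room temperature; luminescence read, normalized to controls.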
MARV entry inh: qHTS for inhibitors of binding or entry into cells for Marburg Virus; AID 540276, 2011; Potency, µM (titrated, usually from 37.8 µM), inactives show at the top dose activity change, negative = inhibition, hits mostly inhibitors; actives 1.8% (n = 300,000); Marburg virus pseudotyped entry inhibition, cell reporter; calls by dose curve; tested in HEK293 cells; further: potency means the concentration at half of the fitted maximal effect
HCV inhibitor: qHTS Assay for Inhibitors of Hepatitis C Virus (HCV) | actives 3.4% (n = 340,000) | Huh7.5.1 HCVcc-Cre infection, luciferase reporter, 44 h | Potency, µM (top dose mostly 41.8 µM), for inactives: top-dose activity change, negative = inhibition, hits mostly inhibitors; further: potency means the concentration at half of the fitted maximal effect
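1,000 cells/well; 4 h culture; + compound; + HCVcc-Cre (~0.5 moi); 44 h; luciferase substrate, RT 15 min; read 15 sec.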
Pf growth 96h: Primary qHTS for delayed death inhibitors of the malarial parasite plastid, 96 hour incubation | P. falciparum luciferase reporter growth, 96 h | Potency, µM (titrated, usually from 28.7 µM), inactives show top-dose activity change, negative = inhibition, hits mostly inhibitors | actives 6.9% (n = 320,000); further: potency means the concentration at half of the fitted maximal effect
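Compounds incubated with erythrocytes infected by luciferase-expressing P. falciparum (2% hematocrit, 0.05% parasitemia final) for 96 hours, 37 C in 5% CO2. Growth inhibition scored as decreased luciferase luminescence.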
* marks the source's active call; other numbers are inactive results; ? = inconclusive; · = not tested or not shown; [ ] = another dose, or the depositor's remark. Unless noted, the call rests on the fitted dose curve; in most records, active means well fitted inhibition curve with a large enough effect; inconclusive means small, poorly fitted or top-dose-only effect, or another doubt; inactive means no such curve, though single readings can be large or run the other way. On the % scale 0 is the no-effect control and ±100 the full control effect.

SMILES | Lassa entry inh | Pf growth 48h | HCMV antiviral | MARV entry inh | HCV inhibitor | Pf growth 96h
Cc1cc(C)c2nc(NNC(=O)c3ccc(S(=O)(=O)N4CCCCC4)cc3)sc2c1 | ? | ? | -96* | ? | 6.3µM* | 4.7µM*
CCCOCn1cc(F)c(=O)[nH]c1=O | 3% | ? | -2 | -11% | 34% | 5.2µM*
C=C[C@@H]1c2cccc(C)c2N(S(=O)(=O)c2ccc(C)cc2)[C@H](c2ccccc2)C1(C#N)S(=O)(=O)c1ccccc1 (stereo partly drawn) | · | · | -11 | · | -22% | ·
CCOC(=O)c1cnc2c(ccc3ccccc32)c1NCCO | 1% | 14% | 8 | ? | 11µM* | ?
COc1ccccc1NC(=O)CNC(=O)c1ccc(Br)o1 | · | 25% | -7 | · | 3% | 0.029µM*
CCn1cnc2c(=O)oc3ccc(S(=O)(=O)N4CCN(c5cc(C)ccc5C)CC4)cc3c21 | 20%[46.1 µM] | · | -3 | 2%[46.1 µM] | · | ·
Cc1cc(C)cc(-c2nnc(SCC(=O)N3CCN(C(=O)c4ccco4)CC3)o2)c1 | -23% | ? | -10 | 5% | ? | 12µM*
COc1ccc(OC)c(NC(=O)CN2C(=O)c3ccccc3Sc3ccc(C(=O)N4CCCC4)cc32)c1 | ? | · | -25 | · | · | ·
COc1cccc(CN2CCN(Cc3cccc(Oc4ccccc4)c3)CC2)c1OC | 22%[46.1 µM] | 10% | -37 | -17%[46.1 µM] | ? | 9%
COc1ccc(Cn2nnnc2CN(Cc2cc3ccc(C)cc3[nH]c2=O)C2CCCC2)cc1 | ? | 9.3µM* | -26 | ? | 10µM* | 4%[5.75 µM]
Cc1ccccc1CN1CCN2C=C(C(=O)NCC3CC3)OC2=NC1=O | · | · | 11 | · | · | ·
O=C(Nc1ccon1)c1cc2c(s1)CCCC2 | -27% | 58% | 65 | ? | -11% | 4%
CC(=O)c1cccc(N(C(=O)c2ccccn2)C(C(=O)NC2CCCCC2)c2cccs2)c1 (stereo not drawn) | 13% | 2.6µM* | ? | -20% | 13% | 1.7µM*
Cc1cc2c(=O)n(Cc3ccco3)c(SCC(=O)c3ccc(Cl)s3)nc2s1 | ? | 5.9µM* | -65* | ? | ? | 202%
CCn1nnnc1NCc1ccc(OCc2ccc(F)cc2Cl)c(OC)c1 | ? | ? | -13 | 10µM* | ? | ?
CCOc1ccc2c(c1)C(c1cccs1)=NNC(c1cccnc1)=N2 | -13% | -23% | -71* | -16%[46.1 µM] | 8% | -19%
CCOc1ccc(-c2[nH]nc3c2C(c2ccc4c(c2)OCO4)C(C#N)=C(N)O3)cc1OC (stereo not drawn) | ? | -16% | 32 | ? | 21% | 13µM*
O=C(CSc1nnc(Cn2nnc(-c3ccccc3)n2)n1-c1ccccc1)Nc1ccc(F)cc1 | -15% | 9.3µM* | 10 | 1% | -23% | ·
COc1ccc(/C=C2/S/C(=N/S(=O)(=O)Cc3ccccc3)NC2=O)cc1OC | · | ? | 38 | · | 17% | 12µM*
Cc1ccc(C)c(N(C)S(=O)(=O)c2ccc3[nH]cc(C(=O)NCCN4CCOCC4)c(=O)c3c2)c1 | ? | ? | 21 | ? | -15% | ·
Cc1ccc(-c2cc(NC(=O)CCl)n(-c3ccccc3)n2)cc1 | -18% | 10% | -97* | -25%[46.1 µM] | ? | 4%[5.75 µM]
CC(C)=C1C2CCC1C(C(=O)Nc1sc(C)c(-c3ccc(C(C)C)cc3)c1C(N)=O)C2C(=O)O (stereo not drawn) | ? | ? | -22 | 21µM* | ? | ?
O=C(NCc1ccco1)c1ccc(Cl)c(S(=O)(=O)N2CCCC2)c1 | · | 9.3µM* | -3 | · | 2% | 2.6µM*
Nc1nc2cc(Cl)c(Br)cc2o1 | 0%[46.1 µM] | · | 0 | -6% | 10% | ·
Cc1ccc(C)c(CN2C(=O)c3ccccc3Sc3ccc(C(=O)NCc4cccs4)cc32)c1 | -11%[46.1 µM] | · | -62* | · | · | ·
SMILES | Lassa entry inh | Pf growth 48h | HCMV antiviral | MARV entry inh | HCV inhibitor | Pf growth 96h
COC(=O)c1ccc2[nH]c3cccc(/C(=C/c4ccccc4)c4ccccc4)c3c2c1 | · | ? | -10 | · | ? | 3.7µM*
COc1ccc(Cl)cc1C(=O)OCC(=O)NC1CCCC(C)C1C (stereo not drawn) | 25% | ? | -13 | 0% | 12% | 2%
COC(=O)c1c(NC(=O)COc2ccc(Cl)cc2)sc2c1CC(C)(C)NC2(C)C | -6%[46.1 µM] | ? | 24 | ? | 11µM* | ?
CCCCC(=O)Nc1cccc2c1C(=O)N(c1ccccc1)C2=O | -11% | 3% | 29 | 1% | 1% | 0.93µM*
COc1cc(N/N=C/c2ccccc2O)ncn1 | ? | ? | -103* | ? | ? | ?
O=C(NC1CCCCCC1)c1ccc(=O)n(Cc2ccccc2)n1 | · | -26% | -66* | · | -19% | ?
CN(CC(=O)Nc1cc(Cl)cc(Cl)c1)Cc1cccs1 | 1% | -17% | -25 | -15% | ? | -3%
Cc1cc(C)cc(NC(=O)NCc2noc3ccccc23)c1 | 3%[46.1 µM] | · | -16 | · | · | ·
COc1ccc(CCNC(=O)C23CN(Cc4ccccc4)CC2C(c2ccc([N+](=O)[O-])cc2)=NO3)cc1 (stereo not drawn) | · | 5.2µM* | 13 | 1% | ? | ?
COc1cc(CN2C[C@@H](CO)O[C@@H](n3cnc4c(NCCN(C)C)ncnc43)C2)cc(OC)c1OC | · | · | 5 | · | · | ·
NS(=O)(=O)c1ccc(CCNC(=O)c2cc(-c3cccs3)nc3ccccc23)cc1 | ? | -8%[5.75 µM] | -39 | 7.9µM* | ? | ?
CC(=O)Nc1cccc(-c2ccnc3c2CC(C(=O)Nc2ccc(C(C)C)cc2)O3)c1 (stereo not drawn) | · | · | -15 | · | · | ·
CCOc1ccc(C(=O)NCC2(c3ccccc3)CCOCC2)cc1 | · | 7% | -16 | · | -2% | 24%
CCCCN(C)Cc1cc(=O)oc2ccc3ccccc3c12 | · | -14% | 38 | · | -7% | 17%
CCOC(=O)Cc1csc(Nc2ccc(Cl)cc2)n1 | · | 53% | -72* | · | ? | 83%
CC(C)C[C@@]12C(=O)N(c3cccc(Cl)c3)C(=O)N1[C@H](c1ccc(Cl)cc1)[C@@H]1C(=O)N(C3CCCCC3)C(=O)[C@@H]12 | · | ? | -1 | · | 1% | 64%
CCCOc1cccc(-c2cc(C(=O)NN)c3ccccc3n2)c1 | ? | ? | -28 | ? | 14% | ?
CC(=O)C[C@H](O)CC(=O)[C@H]1OC(=O)CCCCCc2ccccc21 | · | · | -16 | · | 14% | ·
